Consider 35 molecules from PubChem BioAssay (Tox21).

Inconclusive results are not listed. Active and inactive are the calls of the source. Unless noted, the call rests on the fitted dose curve; in most records, active means well fitted curve in the direction sought with a large enough effect in the repeat runs; inconclusive means weak or mixed curves; inactive means no such curve, though single readings can be large; an effect the other way counts as inactive or inconclusive.
On the % scale 0 is the no-effect control and ±100 the full control effect.

Tested on in the first assay: not listed separately
The experiment in a line: qHTS assay to identify small molecule antagonists of the estrogen receptor alpha (ER-alpha) signaling pathway using the BG1 cell line (AID 743080; calls by dose curve;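 further: BG1 cells stimulated with 17beta-estradiol alongside compound; nearly all actives have a fitted effect of over 25% in size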; further: potency means the concentration at half of the fitted maximal effect). Conditions: BG1Luc4E2 ERE-luciferase antagonist mode, luminescence; series mostly up to 70.3 µM; activity change, negative = inhibition: at the top concentration. In outline:
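Quantitative HTS on the Tox21 10K library: BG1 cells with endogenous ER-alpha and ERE-luciferase reporter, 17beta-estradiol stimulation, 21.5 h compound exposure, luminescence endpoint with parallel fluorescence cytotoxicity counter-read.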
As to `O=C1[C@H](CC[C@H](O)c2ccc(F)cc2)[C@@H](c2ccc(O)cc2)N1c1ccc(F)cc1`, the “activity change, negative = inhibition” value is 0% (inactive).
Still for that read-out and setting: as for `Oc1ccc(Sc2ccc(O)cc2)cc1`, the figure is -18.2% (inactive); as for `N#Cc1cc2ccccc2c2ccccc12`, 29.9% [at 95 µM] (inactive).
On the same count and under the same terms, as for `CCN(CC)C(C)CN1c2ccccc2Sc2ccccc21` (configuration not stated), the figure is -12.9% [at 32.5 µM] (inactive).
On to `CN1CCC(OC(c2ccccc2)c2ccccc2)CC1`, for which the “activity change, negative = inhibition” value was -7.86% [at 32.5 µM] (inactive).
In the case of `O=C(Cl)c1c(Cl)cccc1Cl`, the “activity change, negative = inhibition” value was 0.328% [at 95 µM] (inactive).
Consider `CNCC[C@@H](Oc1ccccc1C)c1ccccc1`, for which the “activity change, negative = inhibition” value is -5.39% (inactive).
Take `COc1ccc(C(C)=O)cc1`: the “activity change, negative = inhibition” value was 13.5% [at 95 µM] (inactive).
Consider `O=C1CCCCCO1`, for which the “activity change, negative = inhibition” value was 2.18% [at 95 µM] (inactive).
Consider `CCCCC(CC)COCCCN` (configuration not stated), for which the “activity change, negative = inhibition” value is 13.6% (inactive).
Regarding `COC(Cc1ccccc1)OC`, the “activity change, negative = inhibition” value is 10.7% (inactive).
The same measure, in the same setting: as for `Oc1ccc(O)c2c(O)cccc12`, the figure is -21.6% (inactive); as for `CC(=O)O[C@H]1C[C@@H]2CC[C@@H]3[C@H](CC[C@@]4(C)[C@H]3C[C@H]([N+]3(C)CCCCC3)[C@@H]4OC(C)=O)[C@@]2(C)C[C@@H]1N1CCCCC1`, 0.45% (inactive).
For the molecule `CN(C)CC[C@@H](c1ccc(Br)cc1)c1ccccn1`, the “activity change, negative = inhibition” value is -0.601% (inactive).
Same read-out and setting: as for `CC(C)NCC(O)c1cc(O)cc(O)c1` (configuration not stated), the figure is -5.09% (inactive).
Same read-out and setting: as for `CCN1CCC[C@H]1CNC(=O)c1c(OC)ccc(Br)c1OC`, the figure is 1.18% (inactive); as for `CCCC(=O)OCC`, 4.96% (inactive).
On the same count and under the same terms, as for `COc1ccc2[nH]c(S(=O)Cc3ncc(C)c(OC)c3C)nc2n1` (configuration not stated), the figure is -8.22% (inactive).
For the molecule `CC(C)(C)c1cc(CO)cc(C(C)(C)C)c1O`, the Potency is 69.9 µM (active).
On to `CC(C)CC=O`, for which the “activity change, negative = inhibition” value is -13% (inactive).
On the same count and under the same terms, as for `O=S(=O)(O)c1ccc(O)c2ncccc12`, the figure is -0.0533% (inactive).

Tested on in another assay: not listed separately
The experiment in a line: qHTS assay to identify small molecule antagonists of the estrogen receptor alpha (ER-alpha) signaling pathway using the BG1 cell line - cell viability counter screen (AID 743081).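 Further: compound given together with 17beta-estradiol as the ER stimulus; nearly all actives have a fitted effect of over 45% in size.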 Conditions: BG1Luc4E2 viability, CellTiter-Fluor, 22 h; series mostly up to 70.3 µM; activity change, negative = cytotoxicity: at the top concentration.
As for `O=C1[C@H](CC[C@H](O)c2ccc(F)cc2)[C@@H](c2ccc(O)cc2)N1c1ccc(F)cc1`, the “activity change, negative = cytotoxicity” value was -3.47% (inactive).
For `CC(=O)c1ccc2c(c1)[C@H](NC(=O)c1ccc(F)cc1)[C@@H](O)C(C)(C)O2`, the “activity change, negative = cytotoxicity” value is -11.7% (inactive).
With `CCOc1ccc2[nH]cc(C(=O)NCc3ccccc3)c(=O)c2n1`, the “activity change, negative = cytotoxicity” value is -0.063% (inactive).
With `Oc1ccc(Sc2ccc(O)cc2)cc1`, the “activity change, negative = cytotoxicity” value was 0.0472% (inactive).
Same read-out and setting: as for `N#Cc1cc2ccccc2c2ccccc12`, the figure is 0.394% [at 95 µM] (inactive); as for `CCN(CC)C(C)CN1c2ccccc2Sc2ccccc21` (configuration not stated), -9.76% [at 32.5 µM] (inactive).
In the case of `Cc1ccc2c(ccc3ccccc32)c1`, the “activity change, negative = cytotoxicity” value was 5.75% [at 95 µM] (inactive).
Consider `CC(Cc1cccc(C(F)(F)F)c1)NCCOC(=O)c1ccccc1` (configuration not stated), for which the “activity change, negative = cytotoxicity” value was -1.21% (inactive).
Turning to `CN1CCC(OC(c2ccccc2)c2ccccc2)CC1`, the “activity change, negative = cytotoxicity” value was -3.51% [at 32.5 µM] (inactive).
Regarding `O=C(Cl)c1c(Cl)cccc1Cl`, the “activity change, negative = cytotoxicity” value is 0.452% [at 95 µM] (inactive).
On the same count and under the same terms, as for `CNCC[C@@H](Oc1ccccc1C)c1ccccc1`, the figure is -0.0637% (inactive); as for `COc1ccc(C(C)=O)cc1`, 4.59% [at 95 µM] (inactive); as for `CCCCCCCC/C=C\CCCCCCCC(N)=O`, -5.85% (inactive).
As for `O=C1CCCCCO1`, the “activity change, negative = cytotoxicity” value was -2.09% [at 95 µM] (inactive).
With `CCCCC(CC)COCCCN` (configuration not stated), the “activity change, negative = cytotoxicity” value is -14.1% (inactive).
The same measure, in the same setting: as for `C=CC(C)(CCC=C(C)C)OC(=O)c1ccccc1` (configuration not stated), the figure is 13.7% (inactive); as for `COC(Cc1ccccc1)OC`, -1.99% (inactive); as for `O=[N+]([O-])c1cc[n+]([O-])cc1`, -20.5% (inactive).
The same measure, in the same setting: as for `Oc1ccc(O)c2c(O)cccc12`, the figure is -13.8% (inactive); as for `CC1(C)CCC(C)(C)c2cc(NC(=O)c3ccc(C(=O)O)cc3)ccc21`, -0.781% (inactive).
`CC(=O)c1c(C)c([N+](=O)[O-])c(C(C)(C)C)c([N+](=O)[O-])c1C`: the “activity change, negative = cytotoxicity” value is 5.43% (inactive).
The same measure, in the same setting: as for `CC1CCc2cc(F)cc3c(=O)c(C(=O)O)cn1c23` (configuration not stated), the figure is -7.11% (inactive).
On the same count and under the same terms, as for `CC(=O)O[C@H]1C[C@@H]2CC[C@@H]3[C@H](CC[C@@]4(C)[C@H]3C[C@H]([N+]3(C)CCCCC3)[C@@H]4OC(C)=O)[C@@]2(C)C[C@@H]1N1CCCCC1`, the figure is 0.642% (inactive); as for `CN(C)CC[C@@H](c1ccc(Br)cc1)c1ccccn1`, -2.55% (inactive).
On to `CC(C)NCC(O)c1cc(O)cc(O)c1` (configuration not stated), for which the “activity change, negative = cytotoxicity” value is -1.13% (inactive).
With `CCN1CCC[C@H]1CNC(=O)c1c(OC)ccc(Br)c1OC`, the “activity change, negative = cytotoxicity” value is -2.21% (inactive).
Same read-out and setting: as for `CCCC(=O)OCC`, the figure is -10.8% (inactive); as for `Cc1cc(CC(=O)O)c(C)n1-c1ccc(Cl)cc1`, 1.81% (inactive); as for `COc1ccc2[nH]c(S(=O)Cc3ncc(C)c(OC)c3C)nc2n1` (configuration not stated), -13.5% (inactive).
The same measure, in the same setting: as for `CC(C)(C)c1ccc(S)cc1`, the figure is 1.72% (inactive); as for `CC(C)(C)c1cc(CO)cc(C(C)(C)C)c1O`, -10.2% [at 95 µM] (inactive); as for `CC(C)CC=O`, 15.1% (inactive).
Same read-out and setting: as for `COc1cc(C(C)(C)C)c(O)c(C(C)(C)C)c1`, the figure is 4.55% (inactive).

The target of another assay is Aromatase (Homo sapiens) (UniProt P11511). The experiment in a line: qHTS assay to identify aromatase inhibitors (AID 743083). Further: nearly all actives have a fitted effect of over 55% in size. Further: potency means the concentration at half of the fitted maximal effect. The following applies: MCF-7 aro ERE, testosterone-driven ERE luciferase, 24 h; series mostly up to 70.3 µM; activity, negative = inhibition: at the top concentration. In general terms: qHTS replaces the single test concentration by a dilution series.
Aromatase (Homo sapiens), sequence (P11511 whole entry, looked up): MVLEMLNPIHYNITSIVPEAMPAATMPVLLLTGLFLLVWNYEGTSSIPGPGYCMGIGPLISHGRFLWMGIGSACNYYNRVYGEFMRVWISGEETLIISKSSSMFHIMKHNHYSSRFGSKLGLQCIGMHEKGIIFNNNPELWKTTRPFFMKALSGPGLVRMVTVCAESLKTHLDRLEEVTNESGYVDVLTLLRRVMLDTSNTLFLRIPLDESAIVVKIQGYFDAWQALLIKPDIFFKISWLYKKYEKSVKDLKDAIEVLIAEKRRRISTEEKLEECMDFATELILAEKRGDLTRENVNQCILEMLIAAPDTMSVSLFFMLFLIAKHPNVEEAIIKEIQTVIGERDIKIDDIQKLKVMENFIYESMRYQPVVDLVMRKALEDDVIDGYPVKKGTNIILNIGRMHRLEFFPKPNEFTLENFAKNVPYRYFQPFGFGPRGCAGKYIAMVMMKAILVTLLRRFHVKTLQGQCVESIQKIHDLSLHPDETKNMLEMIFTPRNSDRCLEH
With `O=C1[C@H](CC[C@H](O)c2ccc(F)cc2)[C@@H](c2ccc(O)cc2)N1c1ccc(F)cc1`, the “activity, negative = inhibition” value was -0.838% (inactive).
As to `CC(=O)c1ccc2c(c1)[C@H](NC(=O)c1ccc(F)cc1)[C@@H](O)C(C)(C)O2`, the “activity, negative = inhibition” value is 11.2% (inactive).
Regarding `CCOc1ccc2[nH]cc(C(=O)NCc3ccccc3)c(=O)c2n1`, the Potency was 61.1 µM (active).
For `Oc1ccc(Sc2ccc(O)cc2)cc1`, the “activity, negative = inhibition” value is -5.95% (inactive).
For the molecule `N#Cc1cc2ccccc2c2ccccc12`, the “activity, negative = inhibition” value is 25.7% [at 95 µM] (inactive).
For `CCN(CC)C(C)CN1c2ccccc2Sc2ccccc21` (configuration not stated), the “activity, negative = inhibition” value was -11.7% [at 32.5 µM] (inactive).
Still for that read-out and setting: as for `Cc1ccc2c(ccc3ccccc32)c1`, the figure is 17.6% [at 95 µM] (inactive).
Take `CC(Cc1cccc(C(F)(F)F)c1)NCCOC(=O)c1ccccc1` (configuration not stated): the Potency is 29.8 µM (active).
Regarding `CN1CCC(OC(c2ccccc2)c2ccccc2)CC1`, the “activity, negative = inhibition” value is 0.814% [at 32.5 µM] (inactive).
Same read-out and setting: as for `O=C(Cl)c1c(Cl)cccc1Cl`, the figure is -1.38% [at 95 µM] (inactive); as for `CNCC[C@@H](Oc1ccccc1C)c1ccccc1`, -11.2% (inactive).
The same measure, in the same setting: as for `COc1ccc(C(C)=O)cc1`, the figure is 2.99% [at 95 µM] (inactive); as for `CCCCCCCC/C=C\CCCCCCCC(N)=O`, -8.65% (inactive).
On the same count and under the same terms, as for `O=C1CCCCCO1`, the figure is 9.21% [at 95 µM] (inactive); as for `CCCCC(CC)COCCCN` (configuration not stated), -0.358% (inactive).
Take `COC(Cc1ccccc1)OC`: the “activity, negative = inhibition” value is 7.46% (inactive).
On the same count and under the same terms, as for `Oc1ccc(O)c2c(O)cccc12`, the figure is -16.2% (inactive); as for `CC(=O)c1c(C)c([N+](=O)[O-])c(C(C)(C)C)c([N+](=O)[O-])c1C`, -18.5% (inactive).
With `CC(=O)O[C@H]1C[C@@H]2CC[C@@H]3[C@H](CC[C@@]4(C)[C@H]3C[C@H]([N+]3(C)CCCCC3)[C@@H]4OC(C)=O)[C@@]2(C)C[C@@H]1N1CCCCC1`, the “activity, negative = inhibition” value was -0.366% (inactive).
In the case of `CC(C)NCC(O)c1cc(O)cc(O)c1` (configuration not stated), the “activity, negative = inhibition” value is -0.465% (inactive).
Same read-out and setting: as for `CCN1CCC[C@H]1CNC(=O)c1c(OC)ccc(Br)c1OC`, the figure is -9.17% (inactive).
Take `CCCC(=O)OCC`: the “activity, negative = inhibition” value is 10.3% (inactive).
Regarding `Cc1cc(CC(=O)O)c(C)n1-c1ccc(Cl)cc1`, the “activity, negative = inhibition” value is 6.12% (inactive).
As to `COc1ccc2[nH]c(S(=O)Cc3ncc(C)c(OC)c3C)nc2n1` (configuration not stated), the “activity, negative = inhibition” value is 12% (inactive).
The same measure, in the same setting: as for `CC(C)(C)c1ccc(S)cc1`, the figure is 3.33% (inactive); as for `CCN(CC)CCOc1ccc2c(c1)C(=O)c1cc(OCCN(CC)CC)ccc1-2`, 38% (inactive); as for `CC(C)CC=O`, 5.8% (inactive).
For `O=S(=O)(O)c1ccc(O)c2ncccc12`, the “activity, negative = inhibition” value is -4.21% (inactive).
